For 15 molecules, Potency results are on record in PubChem BioAssay (NCATS).

Values without a mark were called inactive. How the calls were made is not given here.
Potency means the concentration at half of the fitted maximal effect.

The assay has as its system HIV-1 nucleocapsid protein NCp7 (binding to TG oligonucleotide). The assay can be described thus: HIV Nucleocapsid (AID 346).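 Further: potency is for inhibitors that block NC binding and lower polarization.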 The conditions noted are these: HIV-1 NC / fluorescein-TGTGTGTG probe, fluorescence polarization. The essentials:
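Fluorescence polarization binding of 100 nM HIV-1 NC to 10 nM fluorescein-labelled TG4xF oligonucleotide. Buffer was Hepes pH 7.5 with 250mM NaCl, 1uM ZnCl2, TCEP and 2-mercaptoethanol. Compounds were incubated 1 hr at room temperature before the read.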
(In general: In fluorescence polarisation assays a small probe gives low polarisation when free and higher when bound to something large.)
In the case of `COc1cccc(Nc2ncc3nc(C)c(=O)n(-c4ccccc4)c3n2)c1`, the Potency is above 20 µM. The value for `c1cncc(CNc2ncncc2-c2ccoc2)c1` was above 20 µM; that for `COC(=O)N1CCC[C@@]2(CCN(C(=O)Nc3cccc(F)c3)C2)C1` was above 20 µM. With `Cn1c(=O)c(-c2cc(F)cc(F)c2)nc2cnc(Nc3ccccc3)nc21`, the Potency is above 20 µM.

As for `CCNc1ncc2nc(-c3cc(F)cc(F)c3)c(=O)n(CCOC)c2n1`, the Potency is above 20 µM. Regarding `N#Cc1cccc(-c2nccc(NCc3cccs3)n2)c1`, the Potency is above 20 µM. In the case of `COCC(=O)N1CCC2(CC1)CN(Cc1ccccc1OC)C2`, the Potency is above 20 µM. With `COCCn1c(=O)c(-c2cccc(F)c2)nc2cncnc21`, the Potency is above 20 µM.

Regarding `CN1CCN(c2ncnc3ccc(-c4cccc(NS(C)(=O)=O)c4)cc23)CC1`, the Potency was above 20 µM. Consider `COCCn1c(=O)c(-c2ccccc2)nc2cnc(Nc3cccc(OC)c3)nc21`, for which the Potency was above 20 µM. As for `CN(C)C(=O)c1ccc(-c2ccc3ncnc(N4CCNCC4)c3c2)cc1`, the Potency was above 20 µM. As for `CN(C)C(=O)c1ccc(-c2ccc3ncnc(N4CCOCC4)c3c2)cc1`, the Potency was above 20 µM. On to `CCNc1ncc2nc(-c3cccc(C#N)c3)c(=O)n(C)c2n1`, for which the Potency is above 20 µM. Take `CN1CCN(c2ncc3nc(-c4cccc(C#N)c4)c(=O)n(CCC#N)c3n2)CC1`: the Potency is above 20 µM. The value for `O=C(c1cnccn1)N1CCC2(CC1)CCN(c1ccncc1)CC2` was above 20 µM.
